The values that follow come from ChEMBL document CHEMBL1157539, “Thousands of chemical starting points for antimalarial lead identification” (Nature, 2010).

Each structure is given as a SMILES string.

Holding throughout (format): functional
Experiment [1] concerns Plasmodium falciparum. Description: GSK_TCMDC: Inhibition of Plasmodium falciparum 3D7 in whole red blood cells, using parasite LDH activity as an index of growth. Test compounds present at 2uM.
For experiment [2], the system named is Plasmodium falciparum. The experiment is described as follows: GSK_TCMDC: Inhibition of Plasmodium falciparum Dd2 in whole red blood cells, using parasite LDH activity as an index of growth. Test compounds present at 2uM.
The subject of the next experiment is HepG2. Description: GSK_TCMDC: Percent inhibition of human HepG2 cell line. Test compounds present at 10uM.

Turning to `CN1CCC(N2CCN(Cc3cccc(-c4cccc(-c5nc6ccccc6[nH]5)c4)c3)CC2)CC1.O=C(O)C(F)(F)F`, the Inhibition with Plasmodium falciparum [1] is given as 100%; in the experiment with Plasmodium falciparum [2] it was 100%; in the experiment with HepG2 it was 19%.
Turning to `O=C(NC1CCCCC1)N(Cc1ccc(-c2cccc(CNCc3ccc4c(c3)OCO4)c2)cc1)C1CCN(Cc2ccccc2)CC1.O=C(O)C(F)(F)F`, the Inhibition in the experiment with Plasmodium falciparum [1] is reported as 100%; in the experiment on Plasmodium falciparum [2] it was 72%; in the experiment on HepG2, 23%.
In the same order, the values of `O=C(Cc1cccc(Cl)c1)Nc1ccc(N2CCC(NCc3ccc4ncccc4c3)CC2)cc1` are 81%, 8% and 10%.
The like results for `COc1cccc(C(=O)NCc2cccs2)c1Oc1ccccc1` were, in that order, 98%, 4% and 0%.
Turning to `O=C(O[C@@H]1CN[C@H](C#Cc2cc3ncnc(Nc4ccc5c(cnn5Cc5cccc(F)c5)c4)c3s2)C1)N1CCCC1`, the Inhibition is given as 86% with Plasmodium falciparum [1], 56% in the experiment with Plasmodium falciparum [2] and 9% in the experiment with HepG2.
On to `Cl.N#Cc1ccc(C=CC(=O)NC2CCC(CCN3CCc4ccc(-c5cnccn5)cc4CC3)CC2)cc1` (configuration not stated), for which the Inhibition in the experiment on Plasmodium falciparum [1] is 100%; in the experiment with Plasmodium falciparum [2] it was 87%; with HepG2, 37%.
In the same order, the values of `O=C(Nc1ccc(-c2ccc(CN3CCNCC3)cc2)cc1)c1cccc(Cl)c1.O=C(O)C(F)(F)F` are 91%, 16% and 58%.
Take `CCc1cn(CCc2ccccc2)c2ccc(C(=O)N[C@@H](Cc3ccccc3)[C@H](O)CNC(C)(C)CCCC(C)C)cc12.O=CO`: the results for the Inhibition in the experiment with Plasmodium falciparum [1], in the experiment on Plasmodium falciparum [2] and in the experiment on HepG2 were 98%, 99% and 66%, respectively.
The like results for `CC(C)CNCc1ccc(-c2cccc(CN(CCN(C)C)C(=O)NCCc3ccccc3)c2)cc1.O=C(O)C(F)(F)F` were, in that order, 91%, 37% and 33%.

What is called Inhibition is the drop in the measured response relative to a control, in per cent. A low value points to little suppression.
